The supplement of paper PMC11634586
Structures can show the parent of a compound that is named as a salt. Unmarked numbers belong to inactive results.

Test system: NCI-H1688
Experiment: inhibition of cell viability relative to untreated control (fraction); higher = stronger growth inhibition, active = 0.5 or more
Details: 30 µM; 24 h
Summary of the method: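 Viability of NCI-H1688 small cell lung cancer cells was assessed with Cell Counting Kit-8 by absorbance at 450 nm, in triplicate, after a 24 h exposure to a natural compound library (TargetMol) at 30 µM at 37°C and 5% CO2. The cells had been seeded at 3 × 10^3 cells/well in 96-well plates 24 h before treatment. Inhibition of cell viability is reported as a fraction, derived from viability normalised against untreated cells.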

Row | Structure (SMILES) | inhibition of cell viability
1 | COc1ccc2c(c1OC)C(=O)O[C@@H]2[C@H]1c2c(cc3c(c2OC)OCO3)CCN1C [Noscapine hydrochloride] | 0.323
2 | C=C1C[C@@]23CC[C@H]4[C@@](C)(CCC[C@@]4(C)C(=O)O[C@@H]4O[C@H](CO)[C@@H](O)[C@H](O)[C@H]4O)[C@@H]2CC[C@]1(O[C@@H]1O[C@H](CO)[C@@H](O)[C@H](O)[C@H]1O[C@@H]1O[C@H](CO)[C@@H](O)[C@H](O)[C@H]1O)C3 [Stevioside] | -0.031
3 | C[C@H]1[C@H](C)CC[C@]2(C(=O)O[C@@H]3O[C@H](CO[C@@H]4O[C@H](CO)[C@@H](O[C@@H]5O[C@H](C)[C@H](O)[C@@H](O)[C@H]5O)[C@H](O)[C@H]4O)[C@@H](O)[C@H](O)[C@H]3O)CC[C@]3(C)C(=CC[C@@H]4[C@@]5(C)C[C@@H](O)[C@H](O)[C@@](C)(CO)[C@@H]5CC[C@]43C)[C@H]12 [Asiaticoside] | 0.145
4 | C=C1C[C@]23C[C@@]1(O)CC[C@H]2[C@@]12C=C[C@H](O)[C@@](C)(C(=O)O1)[C@H]2[C@@H]3C(=O)O [Gibberellic acid] | 0.0962
5 | OC[C@H]1O[C@H](O[C@H]2[C@H](O)[C@@H](O)[C@H](O)O[C@@H]2CO)[C@H](O)[C@@H](O)[C@@H]1O [Maltose] | 0.0503
6 | O=c1c(O[C@@H]2O[C@H](CO)[C@H](O)[C@H](O)[C@H]2O)c(-c2ccc(O)c(O)c2)oc2cc(O)cc(O)c12 [Hyperoside] | -0.0387
7 | COc1c(O)cc2oc3cc(O)c(CC=C(C)C)c(O)c3c(=O)c2c1CC=C(C)C [Mangostin] | 1 (active)
8 | COc1cc(C=O)ccc1O [Vanillin] | 0.219
9 | Oc1cc(O)c2c(c1)O[C@H](c1ccc(O)c(O)c1)[C@@H](O)C2 [(+)-Catechin Hydrate] | 0.159
10 | CC12CCC(CC1)C(C)(C)O2 [Eucalyptol] | -0.192
11 | N[C@@H](Cc1cc(I)c(Oc2cc(I)c(O)c(I)c2)c(I)c1)C(=O)O [L-Thyroxine] | 0.22
12 | C=C1C(=O)O[C@@H]2/C=C(\C)CC/C=C(\C)CC[C@@H]12 [Costunolide] | 0.333
13 | O=C(O[C@@H]1Cc2c(O)cc(O)cc2O[C@@H]1c1ccc(O)c(O)c1)c1cc(O)c(O)c(O)c1 [(-)-Epicatechin gallate] | 0.121
14 | CCOC(=O)/C=C/c1ccc(O)c(OC)c1 [Ethyl ferulate] | -0.0133
15 | CC[C@H](C)[C@H](N)C(=O)O [isoleucine] | -0.178
16 | C[C@@H]1O[C@@H](O[C@H]2[C@H](Oc3cc(O)c4c(=O)cc(-c5ccc(O)cc5)oc4c3)O[C@H](CO)[C@@H](O)[C@@H]2O)[C@H](O)[C@H](O)[C@H]1O [Rhoifolin] | 0.127
17 | Cc1cccc(C)c1NC(=O)c1ccccc1C(=O)O [Ftaxilide] | -0.0604
18 | O=c1cc(-c2ccc(O)c(O)c2)oc2cc(O)cc(O)c12 [Luteolin] | 0.794 (active)
19 | OC[C@H]1O[C@@H]2O[C@H]3[C@H](O)[C@@H](O)[C@@H](O[C@H]4[C@H](O)[C@@H](O)[C@@H](O[C@H]5[C@H](O)[C@@H](O)[C@@H](O[C@H]6[C@H](O)[C@@H](O)[C@@H](O[C@H]7[C@H](O)[C@@H](O)[C@@H](O[C@H]8[C@H](O)[C@@H](O)[C@@H](O[C@H]1[C@H](O)[C@H]2O)O[C@@H]8CO)O[C@@H]7CO)O[C@@H]6CO)O[C@@H]5CO)O[C@@H]4CO)O[C@@H]3CO [Beta-Cyclodextrin] | 0.0604
20 | C[C@@H]1O[C@@H](O[C@H]2[C@H](O[C@H]3CC[C@@]4(C)[C@@H](CC[C@]5(C)[C@@H]4CC=C4[C@@H]6CC(C)(C)CC[C@]6(C(=O)O)CC[C@]45C)[C@]3(C)CO)OC[C@H](O)[C@@H]2O)[C@H](O)[C@H](O)[C@H]1O [Alpha-Hederin] | 0.999 (active)
21 | COC(=O)C1=CO[C@@H](O)[C@@H]2C(CO)=CC[C@H]12 [Genipin] | 0.135
22 | C=C(C)[C@@H]1CC=C(CO)CC1 [Perillyl alcohol] | 0.195
23 | CC1(C)CCC[C@](C)([C@H]2CC[C@]3(C)[C@@H]2[C@H](O)C[C@@H]2[C@@]4(C)CC[C@H](O)C(C)(C)[C@@H]4[C@H](O)C[C@]23C)O1 [Panaxtriol] | -0.0145
